From the supplement of paper PMC12645437, “Orthogonal IMiD-Degron Pairs Induce Selective Protein Degradation in Cells” (ACS Chemical Biology, 2025)
In all, about 8,300 sequences were measured (“log2 fold change of degron read counts, EGFP-low vs EGFP+ sorted cells (limma voom), compound-induced degradation”: median about -1.1, highest 2% from about 3.2 on). The list comes from a sample in which the highest values are over-represented; it also holds similar and randomly drawn sequences.

T1: CRBN, Q96SW2
T1 chain: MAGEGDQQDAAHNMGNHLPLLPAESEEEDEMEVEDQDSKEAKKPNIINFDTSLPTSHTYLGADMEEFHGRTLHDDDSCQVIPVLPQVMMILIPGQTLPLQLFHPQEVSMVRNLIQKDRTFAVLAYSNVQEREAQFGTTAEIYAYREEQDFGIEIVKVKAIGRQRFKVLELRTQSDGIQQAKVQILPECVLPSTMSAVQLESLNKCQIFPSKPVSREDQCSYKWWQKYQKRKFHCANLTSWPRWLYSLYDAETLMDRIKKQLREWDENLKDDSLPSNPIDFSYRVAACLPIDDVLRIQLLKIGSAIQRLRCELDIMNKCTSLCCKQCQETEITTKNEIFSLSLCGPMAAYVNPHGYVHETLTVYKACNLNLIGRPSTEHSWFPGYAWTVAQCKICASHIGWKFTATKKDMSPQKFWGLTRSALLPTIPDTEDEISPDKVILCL

B1: 46F_47F_49E_50Q_52G_53A_54I_55F_67L_, Q9UKT9 (peptide)
chain: FFCEQCGAIFTQKGNLLRHIKL
B2: 46L_47G_49N_50Q_52G_53F_54S_55C_67L_, Q9UKT9 (peptide)
chain: LGCNQCGFSCTQKGNLLRHIKL
B3: 46F_47H_49N_50Q_52G_53H_54D_55F_67L_, Q9UKT9 (peptide)
chain: FHCNQCGHDFTQKGNLLRHIKL
B4: 46F_47R_49P_50I_52G_53R_54K_55F_67L_, Q9UKT9 (peptide)
chain: FRCPICGRKFTQKGNLLRHIKL
B5: 46F_47I_49N_50Q_52G_53R_54H_55F_67L_, Q9UKT9 (peptide)
chain: FICNQCGRHFTQKGNLLRHIKL
B6: 46F_47R_49D_50Q_52G_53A_54Q_55F_67L_, Q9UKT9 (peptide)
chain: FRCDQCGAQFTQKGNLLRHIKL
B7: 46F_47M_49E_50Q_52G_53A_54S_55F_67L_, Q9UKT9 (peptide)
chain: FMCEQCGASFTQKGNLLRHIKL
B8: 46F_47W_49N_50Q_52G_53R_54C_55F_67L_, Q9UKT9 (peptide)
chain: FWCNQCGRCFTQKGNLLRHIKL
B9: 46L_47G_49E_50I_52G_53F_54I_55C_67L_, Q9UKT9 (peptide)
chain: LGCEICGFICTQKGNLLRHIKL
B10: 46F_47H_49E_50I_52G_53A_54R_55F_67L_, Q9UKT9 (peptide)
chain: FHCEICGARFTQKGNLLRHIKL
B11: 46F_47V_49E_50I_52G_53A_54R_55F_67L_, Q9UKT9 (peptide)
chain: FVCEICGARFTQKGNLLRHIKL
B12: 46F_47Y_49E_50I_52G_53A_54R_55F_67L_, Q9UKT9 (peptide)
chain: FYCEICGARFTQKGNLLRHIKL
B13: 46F_47R_49E_50I_52G_53A_54R_55F_67L_, Q9UKT9 (peptide)
chain: FRCEICGARFTQKGNLLRHIKL
B14: 46F_47L_49E_50I_52G_53A_54R_55F_67L_, Q9UKT9 (peptide)
chain: FLCEICGARFTQKGNLLRHIKL
B15: 46F_47M_49E_50I_52G_53A_54R_55F_67L_, Q9UKT9 (peptide)
chain: FMCEICGARFTQKGNLLRHIKL
B16: 46F_47I_49E_50I_52G_53A_54R_55F_67L_, Q9UKT9 (peptide)
chain: FICEICGARFTQKGNLLRHIKL
B17: 46F_47Q_49E_50I_52G_53A_54W_55F_67L_, Q9UKT9 (peptide)
chain: FQCEICGAWFTQKGNLLRHIKL
B18: 46F_47Q_49E_50I_52G_53A_54R_55F_67L_, Q9UKT9 (peptide)
chain: FQCEICGARFTQKGNLLRHIKL
B19: 46F_47D_49E_50I_52G_53A_54R_55F_67L_, Q9UKT9 (peptide)
chain: FDCEICGARFTQKGNLLRHIKL
B20: 46F_47A_49E_50I_52G_53A_54R_55F_67L_, Q9UKT9 (peptide)
chain: FACEICGARFTQKGNLLRHIKL
B21: 46F_47G_49S_50V_52G_53H_54I_55F_67L_, Q9UKT9 (peptide)
chain: FGCSVCGHIFTQKGNLLRHIKL
B22: 46L_47H_49P_50I_52G_53F_54D_55C_67L_, Q9UKT9 (peptide)
chain: LHCPICGFDCTQKGNLLRHIKL
B23: 46F_47I_49N_50Q_52G_53R_54E_55F_67L_, Q9UKT9 (peptide)
chain: FICNQCGREFTQKGNLLRHIKL
B24: 46F_47Q_49E_50Q_52G_53A_54C_55F_67L_, Q9UKT9 (peptide)
chain: FQCEQCGACFTQKGNLLRHIKL
B25: 46F_47C_49P_50I_52G_53A_54N_55F_67L_, Q9UKT9 (peptide)
chain: FCCPICGANFTQKGNLLRHIKL
B26: 46F_47M_49E_50I_52G_53R_54G_55F_67L_, Q9UKT9 (peptide)
chain: FMCEICGRGFTQKGNLLRHIKL
B27: 46L_47T_49P_50I_52G_53F_54I_55C_67L_, Q9UKT9 (peptide)
chain: LTCPICGFICTQKGNLLRHIKL
B28: 46L_47R_49P_50I_52G_53F_54R_55C_67L_, Q9UKT9 (peptide)
chain: LRCPICGFRCTQKGNLLRHIKL
B29: 46L_47M_49P_50I_52G_53F_54R_55C_67L_, Q9UKT9 (peptide)
chain: LMCPICGFRCTQKGNLLRHIKL
B30: 46L_47Q_49P_50I_52G_53F_54I_55C_67L_, Q9UKT9 (peptide)
chain: LQCPICGFICTQKGNLLRHIKL
B31: 46L_47E_49P_50I_52G_53F_54R_55C_67L_, Q9UKT9 (peptide)
chain: LECPICGFRCTQKGNLLRHIKL
B32: 46L_47V_49P_50I_52G_53F_54R_55C_67L_, Q9UKT9 (peptide)
chain: LVCPICGFRCTQKGNLLRHIKL
B33: 46L_47T_49P_50I_52G_53F_54R_55C_67L_, Q9UKT9 (peptide)
chain: LTCPICGFRCTQKGNLLRHIKL
B34: 46L_47Y_49P_50I_52G_53F_54R_55C_67L_, Q9UKT9 (peptide)
chain: LYCPICGFRCTQKGNLLRHIKL
B35: 46L_47S_49P_50I_52G_53F_54I_55C_67L_, Q9UKT9 (peptide)
chain: LSCPICGFICTQKGNLLRHIKL
B36: 46L_47L_49P_50I_52G_53F_54R_55C_67L_, Q9UKT9 (peptide)
chain: LLCPICGFRCTQKGNLLRHIKL
B37: 46L_47Q_49P_50I_52G_53F_54R_55C_67L_, Q9UKT9 (peptide)
chain: LQCPICGFRCTQKGNLLRHIKL
B38: 46L_47D_49P_50I_52G_53F_54R_55C_67L_, Q9UKT9 (peptide)
chain: LDCPICGFRCTQKGNLLRHIKL

Target: T1, CRBN, Q96SW2
Assay: log2 fold change of degron read counts, EGFP-low vs EGFP+ sorted cells (limma voom), compound-induced degradation; higher = more compound-induced degradation of the degron-EGFP fusion; degrons are variants of IKZF1/3 zinc finger 2; compound dose not given here
Details: Jurkat, 18 h
[1] = compound: compound 19 (5-tert-butyl-thalidomide)
[2] = compound: compound 22 (5-morpholino-thalidomide)
[3] = compound: compound 33 (diphenyl IMiD analogue)
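Note: pooled lentiviral library of zinc finger degron-EGFP fusions in mCherry-positive Jurkat cells, FACS-sorted after compound exposure, with degron abundance counted by next-generation sequencing.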

Sequence | log2 fold change of degron read counts [1] | log2 fold change of degron read counts [2] | log2 fold change of degron read counts [3] | log2 fold change of degron read counts (compound: thalidomide)
B1 | -0.0994 | 0.676 | -1.15 | -1.09
B2 | -1.87 | -2.27 | -1.97 | -1.71
B3 | -2.36 | -2.92 | -3.64 | -3.18
B4 | -1.49 | -0.504 | 0.233 | 0.803
B5 | -2.53 | -2.91 | -2.85 | -2.39
B6 | -2.54 | -2.73 | -1.77 | -2.38
B7 | -1.6 | -1.45 | 1.54 | -0.529
B8 | -1.48 | -2.02 | -1.83 | -1.5
B9 | 0.761 | -0.0429 | -0.436 | -0.337
B10 | 2.72 | 2.42 | 0.44 | 0.706
B11 | 1.67 | 2.43 | 1.02 | 3.07
B12 | 3.7 | 3.37 | 2.11 | 1.8
B13 | -0.586 | -0.873 | -0.311 | 0.853
B14 | 0.574 | -1.16 | -0.0449 | 2.33
B15 | -0.0205 | -0.359 | 1.34 | 1.5
B16 | 0.817 | 2.66 | 1.57 | 3.04
B17 | -1.84 | -0.947 | 0.615 | 2.26
B18 | 0.106 | 2.1 | 1.34 | 3.7
B19 | 3.3 | 1.74 | 0.651 | 2.27

Sequence | log2 fold change of degron read counts [1] | log2 fold change of degron read counts [2] | log2 fold change of degron read counts [3] | log2 fold change of degron read counts (compound: thalidomide)
B20 | 3.84 | 2.89 | -0.685 | 1.16
B21 | -1.23 | -2.7 | -2.06 | -1.9
B22 | -1.62 | -1.37 | 0.393 | -0.313
B23 | -2.93 | -3.08 | -3.08 | -3.43
B24 | -1.81 | 0.107 | 0.542 | 3.02
B25 | 2.07 | 2.16 | 2.33 | 2.22
B26 | -1.28 | -1.8 | -0.771 | -1.76
B27 | -0.0311 | 0.718 | 1.67 | 1.78
B28 | -0.000253 | -0.254 | 0.655 | 1.06
B29 | 0.588 | 1.13 | 2.13 | 2
B30 | -0.0184 | 2.22 | 2.06 | 3.45
B31 | 1.29 | 0.491 | 2.73 | 3.62
B32 | 1.86 | 3.01 | 1.42 | 3.2
B33 | 1.45 | 2.61 | 1.91 | 2.92
B34 | 3.08 | 3.4 | 1.5 | 1.15
B35 | 1.06 | 1.05 | 1.47 | 0.848
B36 | 0.662 | -0.346 | 0.856 | 2.44
B37 | 0.322 | 1.54 | 0.782 | 3.35
B38 | 2 | 0.931 | 1.11 | 2.55
